# In PubChem BioAssay (NCATS):
# Results filed as inconclusive are left out. Activity calls are given as the source filed them. The call rests on the fitted dose curve; in most records, active means well fitted cell-killing curve with a large enough effect; inconclusive means small, poorly fitted or top-dose-only effect, or effect the other way; inactive means no such curve, though single readings can be large or run the other way.
# Experiment: Quantitative High-Throughput drug screen in 47 multiple myeloma cell lines against the NCATS MIPE library collection: KMS27_JCRB cell viability assay (AID 1918970); further: nearly all actives have a fitted effect of over 30% in size
# Conditions: KMS27 myeloma cells, CellTiter-Glo ATP viability, 48 h; series mostly up to 45.8 µM
# Procedure, shortened: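 Viability inhibition screen, 48 h compound exposure, luminescent ATP read-out.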
# Potency means the concentration at half of the fitted maximal effect.
row,Compound,Potency
1,Cc1ccc(NC(=O)C2(c3ccc4c(c3)OC(F)(F)O4)CC2)nc1-c1cccc(C(=O)O)c1,46.9 nM (active)
2,COc1ccc(C(=O)CC2(O)C(=O)Nc3c(Cl)ccc(Cl)c32)cc1 (stereo not drawn),1050 nM (active)
3,Cc1ccc(-c2ncn(-c3ccc(Nc4nccc(-c5cccc(N6CCOCC6)c5)n4)cc3)n2)cn1,46.9 nM (active)
4,CCCCOc1c(C(=O)c2c(F)cc(C)cc2F)cnc2n[nH]cc12,3720 nM (active)
5,CC(=O)c1c(C)c2cnc(Nc3ccc(N4CCNCC4)cn3)nc2n(C2CCCC2)c1=O,26400 nM (active)
6,CNC(=O)c1ccc(N2C(=S)N(c3cnc(C#N)c(C(F)(F)F)c3)C(=O)C23CCC3)cc1F,4690 nM (active)
7,O=c1[nH]nc(Sc2ncc([N+](=O)[O-])s2)n1-c1ccc2c(c1)OCCO2,6620 nM (active)
8,CN(C)CC=CC(=O)Nc1cc2c(Nc3ccc(F)c(Cl)c3)ncnc2cc1O[C@H]1CCOC1,2640 nM (active)
9,CC(NCc1ccc2c(c1)nc(NC(=O)c1ccc(-c3cn[nH]c3)s1)n2CC(C)(C)O)C(C)(C)C (stereo not drawn),83.3 nM (active)
10,C#Cc1cccc(Nc2ncnc3cc(OC)c(OCCCCCCC(=O)NO)cc23)c1,74.3 nM (active)
11,CC1(O)CC(c2nc(-c3ccc4ccc(-c5ccccc5)nc4c3)c3c(N)nccn23)C1 (stereo not drawn),2350 nM (active)
12,CC(C)(C)c1cnc(CSc2cnc(NC(=O)C3CCNCC3)s2)o1,209 nM (active)
13,CCS(=O)(=O)c1cccc(-c2cc(C(=O)NC3CCN(C)CC3)c(C)c3[nH]c4ncc(C)cc4c23)c1,1320 nM (active)
